This is a sample that favours compounds with a hit; in the whole collection about 7.4% have one here.
NPC1 prom act = qHTS Assay for NPC1 Promoter Activators | Huh7 NPC1 promoter luciferase reporter, 24 h | Potency, µM (series often up to 9.22 µM), without a hit: at the top dose activation, hits mostly activators | actives 2.4% (n = 320,000) | AID 485313, 2010; further: % of control where 0% means no effect; nearly all actives have a fitted effect of over 60% in size
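Compounds in DMSO were transferred onto Huh7 NPC1-luciferase reporter cells pre-incubated 2 h; after 24 h at 37 °C, Amplite reagent was dispensed and luminescence recorded 10 min later.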
SMN2 splice enh = qHTS Assay for Enhancers of SMN2 Splice Variant Expression; Potency, µM (titrated, usually from 46.1 µM), without a hit: top-dose activity change, positive = activation, usual class: activators; HEK293 SMN2-luciferase splicing reporter, luminescence, 30-36 h; AID 1458, 2008; actives 2.8% (n = 210,000); further: % of control where 0% means no effect; nearly all actives have a fitted effect of over 55% in size
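HEK293 cells carry an SMN2 minigene-luciferase reporter in which exon 7 inclusion puts luciferase in frame. Cells were seeded at 2000 cells/well, attached for 10-12 hours, then exposed to compounds for 30-36 hours at 37C before ONE-Glo luminescence.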
FLuc counter = qHTS profiling assay for firefly luciferase inhibitor/activator using purifed enzyme and Km concentrations of substrates (counterscreen for miR-21 project); Luciferin 4-monooxygenase (Photinus pyralis), P08659; purified FLuc, Km substrates, luminescence inhibition; Potency, µM (highest dose often 57.5 µM), for the others: at the highest dose activity change, negative = inhibition, actives largely listed as inhibitors; actives 6.9% (n = 360,000);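 further: plate controls were vehicle for no effect and reference inhibitor for full effect; nearly all actives have a fitted effect of over 55% in size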
Target sequence (P08659 whole entry, looked up): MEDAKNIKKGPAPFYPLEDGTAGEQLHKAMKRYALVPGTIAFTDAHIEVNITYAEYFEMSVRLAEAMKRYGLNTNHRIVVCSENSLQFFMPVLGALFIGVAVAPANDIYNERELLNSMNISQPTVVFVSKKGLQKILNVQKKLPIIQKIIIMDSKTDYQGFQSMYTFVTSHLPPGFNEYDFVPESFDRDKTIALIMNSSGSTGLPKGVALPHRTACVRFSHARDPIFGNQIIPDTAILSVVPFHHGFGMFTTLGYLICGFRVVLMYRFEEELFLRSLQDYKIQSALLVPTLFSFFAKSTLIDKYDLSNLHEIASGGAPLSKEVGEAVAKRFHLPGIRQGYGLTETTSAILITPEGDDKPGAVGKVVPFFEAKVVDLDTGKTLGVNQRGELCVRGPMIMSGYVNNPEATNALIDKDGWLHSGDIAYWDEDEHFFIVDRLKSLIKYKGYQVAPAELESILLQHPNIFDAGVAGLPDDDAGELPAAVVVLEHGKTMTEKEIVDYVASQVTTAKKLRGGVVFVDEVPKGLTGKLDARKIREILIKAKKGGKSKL
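Purified P. pyralis luciferase, 10 nM final, with Km-level 10 uM D-luciferin and 10 uM ATP in 50 mM Tris acetate pH 7.5, 10 mM Mg acetate, 0.01% Tween-20, 0.05% BSA; 6-point qHTS titration about 60 µM downward; luminescence read.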
Rab9 promoter act = qHTS Assay for Rab9 Promoter Activators. Potency, µM (top dose mostly 9.22 µM), for inactives: top-dose activation, negative = inhibition, most hits filed as activators. Huh7 Rab9 promoter-luciferase reporter, luminescence, 24 h. AID 485297, 2010. actives 2.8% (n = 320,000); further: % of control where 0% means no effect; nearly all actives have a fitted effect of over 60% in size
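Rab9 promoter-driven luciferase in stably transfected Huh7 cells; 1500 cells/well rested 2 h, exposed to compound in DMSO for 24 h at 37 °C, 5% CO2. Luminescence read 10 min after adding luciferase reagent at ambient temperature.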
ELG1 genotoxic = qHTS screen for small molecules that induce genotoxicity in human embryonic kidney (HEK293T) cells expressing luciferase-tagged ELG1. HEK293T ELG1-luciferase reporter, luminescence, 16 h. Potency, µM (titrated, usually from 46 µM), for inactives: at the highest dose activity change, positive = activation, hits mostly activators. actives 1.3% (n = 330,000). AID 504466, 2011; further: % of control where 0% means no effect; nearly all actives have a fitted effect of over 60% in size
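HEK293T cells expressing luciferase-tagged ELG1 were exposed to compound or DMSO vehicle for 16 hr at 37 °C and 5% CO2. Luciferase activity was then measured with ONE-Glo after 30 min at room temperature.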
* = called active by the depositor; ? = inconclusive; / = no result shown; [ ] = another dose, or the depositor's remark. The call rests on the fitted dose curve; in most records, active means well fitted curve in the direction sought with a large enough effect; inconclusive means small, poorly fitted or top-dose-only effect, or another doubt; inactive means no such curve, though single readings can be large; an effect the other way counts as inactive or inconclusive. Potency means the concentration at half of the fitted maximal effect.

SMILES | NPC1 prom act | SMN2 splice enh | FLuc counter | Rab9 promoter act | ELG1 genotoxic
Cc1nn(-c2ccccc2)c(OC(=O)C(C)C)c1Sc1ccc(Cl)cc1 | / | 1% | 13µM* | / | /
CCc1ccc(-c2cn3c(n2)SCC3)cc1 | 1.6µM* | / | 2.4µM* | 1.4µM* | ?
Cc1c(C(=O)NCCc2ccccc2)cccc1-n1cnc2cccnc21 | / | / | -10% | / | /
O=[N+]([O-])c1ccc(NCCO)c(OCCO)c1 | / | 10% | / | / | /
CC(C)c1cc(-c2nc(-c3ccc(Br)cc3)no2)n[nH]1 | / | / | 13µM* | / | /
c1cncc(Nc2nc(-c3cccs3)cs2)c1 | ? | 11µM* | 19µM* | 3.2µM* | 9.2µM*
Cc1cccc(Nc2nc(N)nc(CCl)n2)c1 | -39% | / | ? | -50% | -7%
Cc1oc2ccc(O)c(CN3CCOCC3)c2c1C(=O)Nc1ccc(C(C)C)cc1 | / | -23% | 2% | / | /
O=C(CSc1nnc2ccccn12)c1ccc2c(c1)OCCO2 | 1.1µM* | 11µM* | 4.8µM* | 1µM* | 2.9µM*
O=C(Nc1ccc(NC(=O)c2cccs2)cc1)c1ccc(Br)cc1 | / | 6% | -5% | / | /
COc1ccccc1CN1CCCC2(CCN(C(=O)c3c(C)noc3C)CC2)C1 | / | -1% | / | / | /
CCCCOC(=O)c1ccc(NC(=O)Cc2coc3ccc(C(C)C)cc23)cc1 | / | 6% | 1% | / | /
CCOC(=O)C1=C(Cc2ccc(Cl)cc2)C(=O)c2ccccc2C1=O | 6% | -26% | 21µM* | -10% | -6%
COc1cccc(C(=O)OCC(=O)NCCc2ccccc2)c1OC | -3% | 2% | -4% | -4% | 0%
CCc1ccc(NC(=S)N2CCC(NC(=O)c3ccccc3)CC2)cc1 | 2% | / | 1% | -1% | -4%
Cc1ccc(C(=O)Nc2cccc(-c3ccc(N4CCOCC4)nn3)c2)cc1 | 2.5µM* | / | 1.3µM* | 3.5µM* | 1%
COc1ccc2nc3oc(C(=O)N4CCN(c5cc(C)ccc5C)CC4)cc3cc2c1 | / | 7% | -17% | / | /
CCOC(=O)c1sc(NC(=O)Nc2cccc(Cl)c2)cc1C | 2.5µM* | ? | 1.7µM* | ? | ?
Clc1ccsc1-c1ccc2ccccc2n1 | ? | ? | 11µM* | ? | ?
COc1ccc(/C=C2\SC(=S)N(CCC(=O)NCCCN3CCOCC3)C2=O)cc1 | 1% | / | 17µM* | -8% | 0%
Cc1ccc(Cn2ccnc2SCC(=O)Nc2ccccc2C(F)(F)F)cc1 | / | / | 0% | / | /
COc1ccc(C(=O)C(OC(=O)c2ccccc2)c2ccccc2)cc1 (stereo not drawn) | ? | 22% | ? | ? | ?
Cc1ccc(CNC(=O)c2ccc3c(=O)[nH]c4c(C(=O)NCC5CCCO5)sc(=S)n4c3c2)cc1 (stereo not drawn) | -2% | -5% | 19µM* | 1% | -10%
Cc1cccc(NC(=O)Cn2nc(N3CCN(c4ccccc4)CC3)ccc2=O)c1C | / | / | 2% | / | /
Cc1cc(/C=C(\C#N)C(=O)NCC2CCCO2)c(C)n1-c1ccc(Cl)cc1 (stereo not drawn) | ? | / | 4.3µM* | 3.5µM* | 1%
SMILES | NPC1 prom act | SMN2 splice enh | FLuc counter | Rab9 promoter act | ELG1 genotoxic
NC(=O)c1ccc(NC(=O)c2cccc(Oc3ccccc3)c2)cc1 | -1% | -7% | 5% | -7% | 10%
COc1ccc(-c2nc(Cn3c(SCc4ccc(F)cc4)nc4cccnc43)c(C)o2)cc1 | / | / | 11µM* | / | /
Cc1ccc(-n2c3c(c(=O)[nH]c2=O)C(NC(=O)C(C)(C)C)(C(F)(F)F)C(=O)N3)cc1 (stereo not drawn) | / | -3% | -1% | / | /
CCOC(=O)c1cc2cc(OC)ccc2[nH]1 | 3.5µM* | -3% | 12µM* | 4µM* | ?
Cc1[nH]n(-c2ccccc2)c(=O)c1/C=C1\C=NN=C1c1ccccc1 | -1% | / | 12µM* | 0% | 12%
COc1ccc(CNC(=O)Cc2ccc(NC(=O)N3CCSc4ncccc43)cc2)cc1 | / | / | -4% | / | /
COc1cccc(-c2cc(C(F)(F)F)nc(-n3nc(C)c(Br)c3C)n2)c1 | / | 6% | -1% | / | /
CCn1c(SCC(=O)Nc2ccc(C(C)=O)cc2)nc2c([nH]c3ccccc32)c1=O | -1% | / | 3% | 19% | 16µM*
Cc1ccc2cc3cc(C(=O)N(C)c4ccccc4C)oc3nc2c1 | / | 16µM* | 6.7µM* | / | /
CCC(Cc1ccccc1)NC(=O)c1ccc2nc(N3CCC(C)CC3)sc2c1 (stereo not drawn) | / | -11% | 12µM* | / | /
Cc1nn(-c2nc3ccccc3[nH]2)c(N)c1-c1ccc(Cl)cc1 | ? | ? | 8.5µM* | 3.5µM* | 8%
CC1CCN(CCCn2c(=S)[nH]c3c(sc4ccccc43)c2=O)CC1 | 2% | 28% | 15µM* | 18% | -1%
COc1ccccc1N1CCN(c2ncnc3c2oc2ccccc23)CC1 | -24% | / | 27µM* | -20% | ?
Cc1ccc(C)o1 | / | 2% | / | / | /
O=C(Nc1ncccc1O)c1ccc2c(c1)OCO2 | 4µM* | / | ? | 3.5µM* | ?
CCc1ccc(-n2c(=O)c3c(C)c(C)sc3n(CC(=O)NCc3ccc(C)cc3)c2=O)cc1 | / | 23% | -1% | / | /
COc1ccc(-c2nc(-c3ccccc3)c(NC(C)C)o2)cc1 | / | 6% | / | / | /
O=C(Nc1ccc(Br)cc1)N1CCc2ccccc2C1 | 2.8µM* | / | 11µM* | 2.8µM* | ?
COc1ccc(Cc2ccc3[nH]c(=O)cc(C)c3c2)cc1S(=O)(=O)O | / | 0%[9.22 µM] | / | / | /
CC(C)(C)c1ccc(C(=O)NC(=S)Nc2ccc(N3CCOCC3)cc2)cc1 | -7% | 2.8µM* | -9% | -4% | 11%
CC1SCC(NC(=O)c2ccccc2Cl)CS1 (stereo not drawn) | ? | / | 17µM* | 4.5µM* | ?
COc1ccc(NC(=O)Nc2ccc3c(c2)N(C)C(=O)CS3)cc1Cl | -1% | -22% | 17µM* | 1% | -2%
O=C(OCC(=O)N1CCN(C(=O)c2ccco2)CC1)c1ccccc1OCc1ccccc1 | 2% | -7% | -3% | -4% | 0%
COc1ccccc1C(=O)Nc1ccccc1SCc1cc(=O)c2ccccc2[nH]1 | / | / | 0% | / | /
COc1c(C)cc(Br)cc1C(=O)Nc1cccc(NC(=O)c2ccco2)c1 | -6% | 0% | -17% | -8% | -28%
Cc1nn(-c2ccccc2)c(Cl)c1/C=N/NC(=O)c1ccccc1F | ? | / | 8.5µM* | 2.2µM* | ?
Cc1ccc(OCC(=O)Nc2cccc(C)n2)c(C)c1 | ? | 23% | 4.3µM* | ? | 4.1µM*
Cc1ccc2oc(C(=O)Nc3sc4c(c3C(=O)NCc3ccccc3)CCCC4)cc(=O)c2c1 | / | 2% | 1% | / | /
O=C(O)CSCC(=O)Nc1ccc(C2CCCCC2)cc1 | / | -25% | 12µM* | / | /

Source: PubChem BioAssay (National Center for Advancing Translational Sciences (NCATS))
